Among all 5,500 compounds or so, about 2,000 (36%) were called active. Roughly 18% stayed inconclusive and do not appear here. No stated cut-off is given here; in the data, active means normalized growth mostly below about 0.91 (no sharp cut-off); inconclusive means no clear call, values can overlap the other calls; inactive means mostly above about 0.92. This is one part of the list.
Assay: chemical genetic growth profiling, strain panel (AID 1159580);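 further: tested at 20 µM; growth read once vehicle control cultures reached saturation at 30 °C; 1 = growth at the plate median or of vehicle wells; lower values mean less growth of the strain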
Conditions: S. cerevisiae deletion strains, growth OD

Measured: normalized growth

C[C@H](N)CN1CCc2ccc(Br)cc21
inactive: locus YAL040C, strain CLN3, hits give low values 0.979 | locus YCL061C, strain MRC1 (second series), hits give low values 0.992 | locus YDR150W, strain NUM1, hits give low values 1 | locus YDR363W, strain ESC2, hits give low values 1.01 | locus YER002W, strain NOP16, hits give low values 0.992 | locus YGR078C, strain PAC10, hits give low values 1.02 | locus YJR075W, strain HOC1, hits give low values 1 | locus YMR307W, strain GAS1, hits give low values 1 | locus YNL153C, strain GIM3, hits give low values 0.997 | locus YNL175C, strain NOP13, hits give low values 1.01 | locus YNL197C, strain WHI3, hits give low values 1.02 | locus YNL224C, strain SQS1, hits give low values 1.01 | locus YOR083W, strain WHI5 (second series), hits give low values 1 | locus YPL055C, strain LGE1, hits give low values 0.968

Source: PubChem BioAssay AID1159580 (chemical genetic matrix, 2015)
